Consider 40 compounds from PubChem BioAssay (Tox21).

The structures appear in SMILES notation. Records with an inconclusive call do not appear. Calls of active or inactive are those of the source. Calls follow the shape of the dose curve; as a rule, active = well fitted inhibition curve with a large enough effect in the signal ratio in the repeat runs (not every such curve was filed as active); inconclusive = weak or mixed curves, or effect the other way; inactive = no such curve, though single readings can be large or run the other way; the % refers to the signal ratio.

Chain of Glucocorticoid receptor (Homo sapiens) (P04150 whole entry, looked up): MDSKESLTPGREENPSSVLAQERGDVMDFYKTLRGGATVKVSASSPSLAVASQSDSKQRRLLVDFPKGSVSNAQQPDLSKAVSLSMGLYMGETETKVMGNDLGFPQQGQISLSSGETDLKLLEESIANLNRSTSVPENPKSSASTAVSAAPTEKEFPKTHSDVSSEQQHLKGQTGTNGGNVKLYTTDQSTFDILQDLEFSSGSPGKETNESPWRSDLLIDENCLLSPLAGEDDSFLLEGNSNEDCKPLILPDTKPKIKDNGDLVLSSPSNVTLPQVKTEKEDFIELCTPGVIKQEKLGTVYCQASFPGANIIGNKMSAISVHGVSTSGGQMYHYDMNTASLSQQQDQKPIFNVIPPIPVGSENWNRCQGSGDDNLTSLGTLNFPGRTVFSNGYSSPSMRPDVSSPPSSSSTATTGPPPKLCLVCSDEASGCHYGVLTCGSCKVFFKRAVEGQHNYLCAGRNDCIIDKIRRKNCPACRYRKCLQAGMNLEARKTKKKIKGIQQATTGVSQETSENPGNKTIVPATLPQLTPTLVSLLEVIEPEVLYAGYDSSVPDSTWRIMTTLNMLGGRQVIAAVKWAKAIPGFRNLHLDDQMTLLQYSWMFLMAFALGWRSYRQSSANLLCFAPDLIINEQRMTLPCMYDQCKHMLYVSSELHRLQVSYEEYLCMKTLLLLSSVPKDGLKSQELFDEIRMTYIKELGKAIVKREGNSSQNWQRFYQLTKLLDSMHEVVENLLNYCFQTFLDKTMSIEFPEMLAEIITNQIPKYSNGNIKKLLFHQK

In this assay the target is Glucocorticoid receptor (Homo sapiens) (UniProt P04150). The assay is described as follows: qHTS assay to identify small molecule antagonists of the glucocorticoid receptor (GR) signaling pathway (AID 720692). The note with it: GR-bla HeLa, beta-lactamase FRET ratio, dexamethasone-stimulated, 18 h; series mostly up to 58.5 µM. From the text:
U.S. Tox21 Program National Center for Advancing Translational Sciences [NCATS] NIH Chemical Genomics Center [NCGC] U.S. Environmental Protection Agency [EPA] National Institutes of Environmental Health Sciences [NIEHS] National Toxicology Program [NTP] U.S. Food and Drug Administration [FDA] Tox21 Assay Overview: The Glucocorticoid receptor (GR) is one of the members of the nuclear receptor family of ligand-dependent transcription factors. GR plays a critical role in carbohydrate, protein and lipid metabolisms and programmed cell death. CellSensor GR-bla HeLa cell line (Invitrogen) contains a beta-lactamase reporter gene under the control of the glucocorticoid response element stably integrated into HeLa cells, a cervical cancer cell line that expresses glucocorticoid receptor. The activation of the reporter gene under culture conditions can be detected by fluorescence intensity. This cell line has been used to screen the Tox21 10K compound library and to identify the compounds that inhibit the GR signaling.
Tox21 Assay Protocol Summary: The GR-bla HeLa cells were dispensed at 1500 cells/5 ul/well in 1536-well black wall/clear bottom plates using a Multidrop Combi (ThermoFisher Scientific, Waltham, MA) dispenser. After the assay plates were incubated at a 37 C/5% CO2 incubator for 4 hours, 23 nL of compounds dissolved in DMSO, positive controls or DMSO only was transferred to the assay plate by a pintool station (Kalypsys, San Diego, CA), followed by addition of 1 uL of dexamethasone (5 nM, final concentration in the well). The plates were incubated at 37 C for 18 hours. After 1 uL of LiveBLAzerTM B/G FRET substrate was added using a Flying Reagent Dispenser (Aurora Discovery, San Diego, CA), the plates were incubated at room temperature for 2 hours, and fluorescence intensity was measured by an Envision plate reader (PerkinElmer, Shelton, CT).
Regarding `CCCCCCCCCCC`, the result was inactive.
With `CC(C)(c1ccc(Oc2ccc3c(c2)C(=O)OC3=O)cc1)c1ccc(Oc2ccc3c(c2)C(=O)OC3=O)cc1`, the result was inactive.
As to `Nc1c(NC/C=C\COc2cc(CN3CCCCC3)ccn2)c(=O)c1=O`, the result was inactive.
The result for `O=C1c2ccccc2-c2ccccc21` reads “inactive”; that for `Cc1ccccc1N1CCN(CCc2nnc3n2CCCC3)CC1`, “inactive”; that for `NC(Cc1c[nH]c2ccccc12)C(=O)O` (stereo not given), “inactive”.
On to `C=CC(C)(O)CC/C=C(\C)CC` (stereo not given), for which the outcome was inactive.
In the case of `C[C@H](CCC(=O)O)[C@H]1CC[C@H]2[C@@H]3[C@H](O)C[C@@H]4C[C@H](O)CC[C@]4(C)[C@H]3C[C@H](O)[C@]12C`, the result was inactive.
Turning to `NS(=O)(=O)c1cc2c(cc1Cl)NC(CC1CCCC1)NS2(=O)=O` (stereo not given), the outcome was inactive.
As to `CO/N=C(/C(=O)N[C@@H]1C(=O)N2C(C(=O)O)=C(Cn3nnc(C)n3)CS[C@H]12)c1csc(N)n1`, the outcome was inactive.
Turning to `CCCCCCCC[Si](OCC)(OCC)OCC`, the result was inactive.
On to `O=C(O)c1ccccc1C(=O)OCc1ccccc1`, for which the result was inactive.
The value for `CN[C@@H]1[C@@H](O)[C@@H](O[C@@H]2[C@H](O)[C@H](O[C@H]3OC(CN)=CC[C@H]3N)[C@@H](N)C[C@H]2N)OCC1(C)O` (stereo not given in full) was “inactive”.
Regarding `C=C[C@@H](C)CCC=C(C)C`, the result was inactive.
The result for `CC(C)COC(=O)COc1ccc(Cl)cc1Cl` reads “inactive”; that for `O=C(O)c1c(Cl)ccc(Cl)c1Cl`, “inactive”.
For the compound `CO[Si](CCCS)(OC)OC`, the outcome was inactive.
The result for `O=[Si]=O` reads “inactive”.
Take `CC1=NN(c2ccc(S(=O)(=O)O)cc2)C(=O)C1N=Nc1ccccc1` (stereo not given): the result was inactive.
The value for `Nc1ccnc(=O)[nH]1` was “inactive”; that for `Cc1cccc(NC(=S)N(C)C)c1` was “inactive”; that for `FC(F)(F)/C(=N\OCC1OCCO1)c1ccc(Cl)cc1` was “inactive”.
The result for `O=C(O)c1ccccc1C(=O)Nc1ccc(S(=O)(=O)Nc2nccs2)cc1` reads “inactive”; that for `CN(C)CCOCCN(C)CCO`, “inactive”; that for `N#CCCOCCOCCC#N`, “inactive”.
In the case of `C1CCN2C[C@@H]3C[C@@H](CN4CCCC[C@@H]34)[C@H]2C1`, the result was inactive.
The value for `CCCCCCCC/C=C\CCCCCCCC(=O)OC[C@@H](O)[C@H]1OC[C@H](O)[C@H]1O` was “inactive”.
`Nc1ccc(S(=O)(=O)Nc2ccccn2)cc1`: the outcome was inactive.
For the compound `O=C(COCCOCCOCC(=O)Nc1c(I)cc(I)c(C(=O)O)c1I)Nc1c(I)cc(I)c(C(=O)O)c1I`, the outcome was inactive.
The value for `COC(OC)C(C)c1ccccc1` (stereo not given) was “inactive”; that for `O=S(=O)(O)CCO` was “inactive”; that for `CC(Cl)COP(=O)(OCC(C)Cl)OCC(C)Cl` (stereo not given) was “inactive”.
The result for `COc1cc([N+](=O)[O-])ccc1N` reads “inactive”; that for `CC(C)CCCCCCOC(=O)C1CCCCC1C(=O)OCCCCCCC(C)C` (stereo not given), “inactive”.
On to `C=CCOCC(CO)(COCC=C)COCC=C`, for which the result was inactive.
Consider `Cc1cccc(Nc2ccncc2S(=O)(=O)NC(=O)NC(C)C)c1`, for which the outcome was inactive.
`C[C@H](CCC(=O)NCC(=O)O)[C@H]1CC[C@H]2[C@@H]3[C@H](O)C[C@@H]4C[C@H](O)CC[C@]4(C)[C@H]3C[C@H](O)[C@]12C`: the result was inactive.
The value for `C[N+](C)(C)CC(O)CCl` (stereo not given) was “inactive”; that for `OCCCCCCCl` was “inactive”; that for `Cc1cc(C)cc([N+](=O)[O-])c1` was “inactive”.
